Bioassay records as filed in PubChem.
Tau fluor cs: counter-screen for tau fibril formation inhibitors. tau K18 P301L Alexa594 fluorescence, heparin fibrillization. Potency, µM (highest dose often 57.7 µM). hit rate 0.93% among 280,000. AID 1463; further: nearly all actives have a fitted effect of over 55% in size
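Human tau K18 P301L (15 uM unlabeled, 0.24 uM Alexa 594-labeled) in 100 mM sodium acetate pH 7 with 20 uM heparin, 6 hr at 37 C. ThT 30 uM added, 1 hr ambient; Alexa 594 FP and total fluorescence read at 555/632 nm.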
USP1-UAF1 inh: blocks the human USP1/UAF1 deubiquitinase complex | recombinant USP1/UAF1, Ub-Rhodamine cleavage fluorescence | Potency, µM (series often up to 57.1 µM), actives largely listed as inhibitors | hit rate 0.23% among 390,000 | AID 743255; further: nearly all actives have a fitted effect of over 60% in size
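USP1/UAF1 complex at 1 nM was preincubated with compound for 15 min at room temperature, then Ub-Rho substrate (150nM final) was added. Fluorescence (480/540 nm) was read kinetically, 6 reads every 60 seconds.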
Tau ThT inhib: tau fibrillization inhibition (ThT binding); hit rate 2.1% among 270,000; recombinant tau K18 P301L, heparin-induced fibrillization, ThT fluorescence; Potency, µM (doses to about 57.4 µM), actives largely listed as inhibitors; further: nearly all actives have a fitted effect of over 55% in size
Target sequence (P10636 561-689 P618L limits assumed): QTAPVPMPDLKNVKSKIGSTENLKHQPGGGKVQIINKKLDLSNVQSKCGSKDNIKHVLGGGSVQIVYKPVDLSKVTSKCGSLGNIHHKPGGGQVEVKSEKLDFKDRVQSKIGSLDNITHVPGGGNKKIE
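ThT emission at 510 nm, taken 1 hr after adding 30 uM dye, quantifies aggregates formed when 20 uM heparin acts on human tau K18 P301L for 6 hr at 37 C.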
Coupling enz: counter-screen for Giardia aldolase inhibitors: coupling enzyme system; hit rate 0.67% among 290,000; coupling enzyme system counterscreen, AmpLite Red fluorescence; AID 2472; activity change, negative = inhibition, % at 58.2 µM, hits read low; in the data active means activity change below about -30%
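First, compound is pin-transferred into glyceraldehyde-3-phosphate coupling-enzyme reagent at 57.5 uM final and held 10 min at RT. Next, substrate, coupling system and AmpLite Red are added. After 20 min RT, fluorescence (525/598 nm) is read.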
Tau FP inhib: tau fibrillization inhibition (FP). P10636. K18 P301L tau heparin fibrillization, Alexa594 FP, 6 h. Potency, µM (titrated, usually from 57.7 µM), hits mostly inhibitors. hit rate 0.39% among 280,000. AID 1468; further: nearly all actives have a fitted effect of over 55% in size
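Human K18 P301L fragment (15 uM unlabeled plus 0.24 uM Alexa 594-labeled) in 100 mM sodium acetate pH 7 with compound, aggregation induced by 20 uM heparin for 6 hr at 37 C. ThT (30 uM) added for 1 hr, then Alexa 594 FP read.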
Each line names hits and unclear results; the compound was inactive in the other large screens; [ ] = dose if it differs, or a comment. Compounds with a hit are over-represented: about 2.3% of the library has one in this group of screens. Unless noted, the call rests on the fitted dose curve; in most records, active means well fitted curve in the direction sought with a large enough effect; inconclusive means small, poorly fitted or top-dose-only effect, or another doubt; inactive means no such curve, though single readings can be large; an effect the other way counts as inactive or inconclusive.

Cc1ccc2c(c1)N(C(=O)N1CCC(C(=O)NCCc3ccc(Cl)cc3)CC1)CC(C)O2 (centres undefined)	Tau fluor cs 7.94µM[quencher] (no result: Coupling enz)
CCCNC1=C(N(C(C)=O)c2cccc(F)c2)C(=O)c2ccccc2C1=O	USP1-UAF1 inh inconclusive, Coupling enz -49
CCN1C(=NCCc2cccs2)N[C@@H](CCc2ccccc2)[C@H](C(=O)NCCc2cccs2)[C@H]1C	none (no result: Tau fluor cs, USP1-UAF1 inh, Tau ThT inhib, Tau FP inhib)
COc1ccc(C2(CNC(=O)C(=O)Nc3ccc(F)cc3)CCCC2)cc1OC	none (no result: Coupling enz)
Cc1cc(=O)[nH]c(SCC(=O)/C=C2\N(C)c3ccccc3C2(C)C)n1	Tau fluor cs 25µM[fluorescent], Tau ThT inhib inconclusive, Tau FP inhib inconclusive
CCCOc1ccc(CN(C(=O)c2cc(=O)c3ccc(C)cc3o2)C2CCS(=O)(=O)C2)cc1 (centres undefined)	none (no result: Coupling enz)
O=[N+]([O-])c1ccccc1NC(=S)N/N=C/c1ccc(O)c(O)c1	Tau fluor cs inconclusive, Tau ThT inhib 5.6µM
COc1ccc(CCN2CCCn3c2nc2c3c(=O)n(CC(C)C)c(=O)n2C)cc1OC	none (no result: Tau fluor cs, Tau ThT inhib, Tau FP inhib)
Oc1ccc(C2Nc3cccc4cccc(c34)N2)c(O)c1	Tau fluor cs 7.94µM[quencher], Tau ThT inhib 14.1µM, Tau FP inhib inconclusive
CCCS(=O)(=O)c1ncc(Cl)c(C(=O)Nc2c(C(=O)Nc3ccccc3)oc3ccccc23)n1	Tau fluor cs inconclusive, USP1-UAF1 inh inconclusive, Tau ThT inhib 7.08µM (no result: Coupling enz)
O=C(/C=C/c1ccco1)NC(=S)Nc1ccc(Cl)cn1	Tau fluor cs inconclusive, Tau ThT inhib 22µM
CSc1ccc(/C=C/C(=O)OCC(=O)NCC2CCCO2)cc1 (centres undefined)	none (no result: Tau fluor cs, Tau ThT inhib, Coupling enz, Tau FP inhib)
CC1CCCN(Cc2nc3c(c(=O)n(C)c(=O)n3C)n2Cc2ccc(Cl)cc2Cl)C1 (centres undefined)	none (no result: Coupling enz)
O=C(Nc1cccc(NC(=O)c2cccc(Cl)c2)c1)c1cccnc1	none (no result: Tau fluor cs, Tau ThT inhib, Tau FP inhib)
CCOc1cc(N2CCOCC2)c(OCC)cc1NC(=O)Cc1ccc(OC)c(OC)c1	Coupling enz -41
O=C(Nc1ccc(Cl)c(Cl)c1)N(Cc1c[nH]c2ccccc12)C1CCCCC1	none (no result: Coupling enz)
Cc1cccc2cc3c(N)c(C(=O)Nc4ccc(N5CCOCC5)cc4)sc3nc12	Tau fluor cs 11µM[quencher], Tau ThT inhib 2.8µM
O=C1/C(=C/c2ccc(O)cc2)COc2ccccc21	none (no result: Tau fluor cs, Tau ThT inhib, Tau FP inhib)
Oc1c(C=NCc2ccccc2)sc2ccccc12	Tau ThT inhib inconclusive
Nc1c(Cl)ncnc1N/N=C/c1ccc2ccccc2n1	Tau ThT inhib 3.98µM
Cn1cc([N+](=O)[O-])c(C(=O)Nc2cc(Oc3ccccc3)cc([N+](=O)[O-])c2)n1	Tau fluor cs inconclusive
O=C(/C=C/c1ccco1)NC(=S)Nc1ccc(C(=O)O)cc1	none (no result: Tau fluor cs, Tau ThT inhib, Tau FP inhib)
Cc1cc(C)c2[nH]c(=O)c(C(c3nnnn3C(C)(C)C)N(Cc3ccco3)CC3CCCO3)cc2c1 (centres undefined)	Coupling enz -40.2
CC(=O)N1CCc2c(sc3c2c(=O)n(Cc2ccccc2)c(=O)n3CC(=O)Nc2ccc(C)c(F)c2)C1	Tau fluor cs inconclusive, USP1-UAF1 inh inconclusive, Tau ThT inhib inconclusive, Tau FP inhib 28µM (no result: Coupling enz)
CN(/N=C/c1ccc([N+](=O)[O-])o1)c1ccccc1	Tau fluor cs inconclusive, Tau ThT inhib 7.08µM
CC1=C(C(=O)Nc2ccc(Cl)cc2)C(c2ccc(C(F)(F)F)cc2)n2nnnc2N1 (centres undefined)	Tau fluor cs inconclusive, Tau FP inhib 22.4µM (no result: Coupling enz)
CN(C)c1ccc(-c2cncnc2NCc2cccnc2)cc1	none (no result: Tau fluor cs, USP1-UAF1 inh, Tau ThT inhib, Tau FP inhib)
O=C1/C(=C/c2cccs2)CCC/C1=C\c1cccs1	none (no result: Tau fluor cs, Tau ThT inhib, Coupling enz, Tau FP inhib)
Cc1sc2c(c1C)c(=O)n(Cc1ccccc1)c(=O)n2CC(=O)Nc1cccc(Cl)c1	USP1-UAF1 inh inconclusive, Tau ThT inhib inconclusive, Tau FP inhib 32µM (no result: Coupling enz)
Cc1cc(S(=O)(=O)N2CCOCC2)ccc1OCC(=O)NCC1CCCO1 (centres undefined)	none (no result: Tau fluor cs, Tau ThT inhib, Tau FP inhib)
Cc1cc(Nc2ccccc2C)nc(-n2nc(C)cc2C)n1	USP1-UAF1 inh inconclusive (no result: Coupling enz)
COc1nnc(-c2ccc(N3CCCCC3)c(NC(=O)c3ccccc3Cl)c2)c2ccccc12	none (no result: Coupling enz)
Cc1ccc(C(=O)NC(=S)N2CCN(c3ccc([N+](=O)[O-])cc3)CC2)cc1	none
CN1C(=O)N(C)C2=NNC=NC2(O)C1=O (centres undefined)	Coupling enz -46 (no result: USP1-UAF1 inh)
O=C(Nc1cccc(C(F)(F)F)c1)c1cccnc1NCCc1ccccc1	Tau fluor cs inconclusive, Tau FP inhib 14.1µM
O=C(Nc1ccccc1)c1ccc2ccccc2n1	none
CN(C)c1ccc(N/C=C/C(=O)c2ccco2)cc1	Tau fluor cs inconclusive, USP1-UAF1 inh inconclusive, Tau ThT inhib 2µM, Coupling enz -35, Tau FP inhib inconclusive
Nc1ccc(Oc2ccc3nc(-c4ccccc4)c(-c4ccccc4)nc3c2)cc1	Tau fluor cs 14.1µM[quencher]
Cc1ccc(-c2csc(NC(=O)CN3CCOCC3)n2)cc1C	none (no result: Tau fluor cs, Tau ThT inhib, Tau FP inhib)
CCOc1cccc2sc(Cl)nc12	none
CC(C)Cn1[nH]c2c3c(ccc2c1=O)C(=O)c1ccccc1C3=O	Tau fluor cs inconclusive, Tau ThT inhib 14µM, Coupling enz -30
COc1ccc(C(=O)N2CC(=O)Nc3ccc(F)cc3C2c2ccc(F)cc2)c(OC)c1 (centres undefined)	none (no result: Coupling enz)
CN(c1ccccc1)c1cc(Br)nc(Br)c1	none (no result: Tau fluor cs, Tau ThT inhib, Coupling enz, Tau FP inhib)
Cc1ccc(NNS(=O)(=O)c2ccc(C)cc2)cc1	Tau ThT inhib 20µM, Tau FP inhib inconclusive (no result: Coupling enz)
C[C@@H]1CC[C@H]2C(=O)N3[C@@H](CC[C@@H](C)[C@@H]3c3ccc(Br)cc3)C(=O)N2[C@@H]1c1ccc(Br)cc1	none (no result: USP1-UAF1 inh)
Cc1c(N=C2C=C(Br)C(=O)C(Br)=C2)c(=O)n(-c2ccccc2)n1C	Tau fluor cs 16µM[quencher], USP1-UAF1 inh inconclusive, Tau ThT inhib 16µM, Tau FP inhib 25µM
O=C1CN(CC(=O)N2CCOCC2)c2ccccc2O1	Tau ThT inhib inconclusive, Coupling enz -64 (no result: USP1-UAF1 inh)
COc1ccc(C(=O)c2cn(CC(=O)Nc3ccc4c(c3)OCCO4)c3ccc(OC)cc3c2=O)cc1	USP1-UAF1 inh inconclusive (no result: Coupling enz)
O=C(Nc1ccc(OC(F)F)c(Cl)c1)Nc1ccc2c(c1)OCO2	Tau fluor cs 5.01µM[quencher], Tau ThT inhib inconclusive
Cc1ccc2c(c1)c(C)cc[n+]2Cc1ccccc1	none
N#C/C(=C\c1ccc(N2CCOCC2)o1)C(=O)NC1CCCCC1	USP1-UAF1 inh inconclusive, Tau ThT inhib inconclusive
Oc1ccccc1NCC(O)Cn1ccc2ccccc21 (centres undefined)	Tau fluor cs 20µM[quencher], USP1-UAF1 inh inconclusive, Tau ThT inhib 14µM
